Measured values: PubChem BioAssay (NCATS)
Records with an inconclusive call do not appear. Unmarked numbers belong to inactive results. The source made the active and inactive calls. Calls come from the whole dose curve.

Assay: Cell Viability - BJ (AID 421);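 note: cells exposed to compound for 40 hours at 37 °C before readout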
Settings: BJ fibroblast viability, qHTS
Description: NIH Chemical Genomics Center [NCGC]
NIH Molecular Libraries Screening Centers Network [MLSCN]
National Institutes of Environmental Health Sciences [NIEHS]
National Toxicology Program [NTP]
We have developed a 1536-well cell-based assay for quantitative high throughput screening (qHTS) against a number of cell lines to determine in vitro cytotoxicity of small molecules. This particular assay uses the BJ cell line from ATCC which is derived from normal human foreskin fibroblasts.
NCGC Assay Protocol Summary:
The CellTiter-Glo luminescent cell viability assay (Promega) is a homogeneous method to measure the number of viable cells in culture. The end point readout of this assay is based on quantitation of intracellular ATP, an indicator of metabolic activity, using the luciferase reaction. Luciferase catalyzes the oxidation of beetle Luciferin to oxyluciferin and light in the presence of ATP. The luminescent signal is proportional to amount of ATP present.
Using the CellTiter-Glo luminescent cell viability assay, the amount of cellular ATP was measured in the BJ cell line with complete culture medium following compound treatment for 40 hours. The assay was performed in opaque white Kalypsys 1536-well plates. In the screen, tamoxifen and doxorubicin were used as positive controls. Library compounds were measured for their ability to cause acute toxicity in the cell line, as reflected by a decrease in intracellular ATP levels, in a concentration-dependent manner. Data were normalized to the controls for basal activity (DMSO only) and 100% inhibition (100 uM tamoxifen). AC50 values were determined from concentration-response data modeled with the standard Hill equation.
qHTS protocol fo CellTiter Glo BJ cellular assay
[Step] [Parameter] [Value] [Description]
1. Reagent; 5 uL; 1500 BJ cells/well
2. Time; 5 hr; 37 °C incubation
4. Controls; 23 nL; Tamoxifen 0.34 uM to 100 uM & Doxorubicin 0.02 nM to 100 uM
5. Time; 40 hr; 37 °C incubation
6. Reagent; 5 uL; CellTiter Glo reagent
7. Time; 20 min; Room Temperature
8. Detection; Luminescence; Viewlux plate reader
Keywords: cell viability, cytotoxicity, BJ cell line, luminescence, NTPHTS, NTPHTS_NCGC, NIEHS, EPA, DSSTox, MLSMR, MLSCN, NIH Roadmap, qHTS, NCGC
Potency is the fitted concentration of half-maximal effect.

Compound | Potency
Nc1ccc(S(=O)(=O)O)cc1 | > 92 µM
CCO | > 92 µM
Cc1ccc([N+](=O)[O-])c(C)c1 | > 92 µM
O=NO | > 92 µM
CCC(O)OC(O)CC (stereo not given) | > 92 µM
OCCNCCO | > 92 µM
COCC(=O)O | > 92 µM
CN(C)CCCCCCN(C)C | > 92 µM
C=CCOC(=O)c1ccccc1C(=O)OCC=C | > 92 µM
NC1=NC(S)C2N=CN=C2N1 (stereo not given) | 0.218 µM (active)
CC1(C)CC(N=C=O)CC(C)(CN=C=O)C1 (stereo not given) | > 92 µM
O=[N+]([O-])c1cccc(Cl)c1Cl | > 92 µM
Cc1ccc(N)c([N+](=O)[O-])c1 | > 92 µM
Clc1cc(Cl)c(Cl)cc1Cl | > 92 µM
O=C(O)c1ccccc1 | > 92 µM
C=CCc1ccc(OC)c(OC)c1 | > 92 µM
CC12CCC(CC1=O)C2(C)C (stereo not given) | > 92 µM
c1ccccc1 | > 92 µM
O=C1CCc2ccccc2O1 | > 92 µM
C=Cc1ccccc1Cl | > 92 µM

Compound | Potency
c1ccc2c(c1)[nH]c1ccccc12 | > 92 µM
Cc1ccc([N+](=O)[O-])cc1N | > 92 µM
CC(=O)OC/C=C(\C)CCC=C(C)C | > 92 µM
O[C@@H]([C@H](O)[C@@H](O)CBr)[C@@H](O)CBr | > 92 µM
O=C(O)c1ccc(O)cc1O | > 92 µM
C=C(C)C1CC=C(C)C(O)C1 (stereo not given) | > 92 µM
COc1cc(/C=C/c2ccccc2)oc(=O)c1 | > 92 µM
Nc1ccc(Cl)cc1Cl | > 92 µM
C=CC(=O)OCCOCCOCCOCCOC(=O)C=C | > 92 µM
ClCCCl | > 92 µM
O=C(/C=C/c1ccc(O)c(O)c1)O[C@@H](C(=O)O)[C@@H](OC(=O)/C=C/c1ccc(O)c(O)c1)C(=O)O | > 92 µM
COc1ccc(/C=C/c2cc(OC)cc(=O)o2)cc1 | > 92 µM
O=C(O)c1ccccc1C(c1ccc(O)cc1)c1ccc(O)cc1 | > 92 µM
CN(C)C=O | > 92 µM
O=S(=O)(O)c1ccccc1 | > 92 µM
c1ccc2c(c1)c1cccc3ccc4cccc2c4c31 | > 92 µM
S=C1NC=NC2N=CNC12 (stereo not given) | 0.22 µM (active)
c1ccc2scnc2c1 | > 92 µM
C=CC(=C)CCC=C(C)C | > 92 µM
O=C(O)CC(C(=O)O)C(CC(=O)O)C(=O)O (stereo not given) | > 92 µM
